# Source: PubChem BioAssay AID1035475 (Broad Institute, 2014)
# Measured potencies and affinities stand elsewhere. Inconclusive results are not listed. Calls of active or inactive are those of the source.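 The calls were made as follows: active = fluorescent signal drops by 40% or more, counted as a hit; inconclusive = no clear call, values can overlap the other calls; inactive = the rest, including any activity in the opposite direction.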
# Assay: inhibitors of fibronectin matrix deposition, dose response, AH1F cells, Alexa488-FN fluorescence, cherry-picks (AID 1035475);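 also: AH1F fibroblasts incorporating labeled fibronectin into their extracellular matrix; 0% = neutral control wells and -100% = wells without labeled fibronectin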
# Conditions: AH1F fibroblasts, overnight; series mostly up to 35 µM; activity change, negative = inhibition: at the top concentration
row,SMILES,"activity change, negative = inhibition"
1,O=S(=O)(c1cccc(F)c1)N1CC[C@@H]2[C@H]1c1cc(-c3cccc(F)c3)ccc1N[C@@H]2CO,10.5% (inactive)
2,CN1c2ccc(-c3ccccc3)cc2[C@H]2[C@H](CCN2C(=O)CN2CCOCC2)[C@H]1CO,34.4% (inactive)
3,CCc1nc2c(OCCc3cccc(OC)c3)cccn2c1N(C)C(=O)c1ccc(C)cc1,-32.4% (inactive)
4,CC1(C)Cc2c(C#N)c(SCC(=O)c3ccccc3)nc(N3CCOCC3)c2CS1,-29.1% (inactive)
5,CCOC(=O)c1cnc(SCc2nc(N)nc(Nc3ccc(OC)cc3)n2)nc1N,-30.6% (inactive)
6,CCOC(=O)C1=C(C)Nc2nc3ccccc3n2C1c1ccncc1 (stereo not given),0.713% (inactive)
7,O=S(=O)(c1ccccc1F)N1CC[C@@H]2[C@H]1c1cc(-c3cccc(F)c3)ccc1N[C@@H]2CO,30.4% (inactive)
8,COC(=O)C[C@H]1CC[C@H]2[C@@H](COc3ccc(NC(=O)Cc4cccs4)cc3C(=O)N2C)O1,28% (inactive)
9,COCC(=O)Nc1ccc2c(c1)C(=O)N(C)[C@H]1CC[C@H](CC(=O)NCc3ccccc3Cl)O[C@H]1CO2,12.8% (inactive)
10,CO[C@H]1CN(C)C(=O)c2cc(NC(=O)Nc3ccc(C(F)(F)F)cc3)ccc2OC[C@H](C)NC[C@H]1C,15.1% (inactive)
11,CN(C)C(=O)c1ccc(-c2ccc3c(c2)[C@@H]2[C@@H](CCN2C(=O)c2ccc(F)cc2)[C@@H](CO)N3C)cc1,24% (inactive)
12,COc1cccc(-c2ccc3c(c2)[C@H]2[C@H](CCN2S(=O)(=O)c2cccc(OC)c2)[C@H](CO)N3)c1,3.66% (inactive)
13,N#C[C@@H]1[C@H](c2ccccc2C2=CCCCC2)[C@H](CO)N1S(=O)(=O)c1ccccc1,25.5% (inactive)
14,Cc1ccc(Nc2nnc(SCc3ccccc3)s2)cc1,-41% (inactive)
15,C[C@H](CO)N1C[C@H](C)[C@H](CN(C)C(=O)c2cccc(F)c2)Oc2ncc(-c3ccccc3)cc2C1=O,25% (inactive)
16,COc1cccc(CN2CCN(C(=O)c3ccc(-c4ccccc4)cc3)CC2)c1OC,-21.9% (inactive)
17,C[C@@H]1CN([C@H](C)CO)C(=O)c2cc(-c3ccccc3)cnc2O[C@@H]1CN(C)C(=O)c1cccc(F)c1,46% (inactive)
18,O=C(Nc1ccc(Cl)cc1)N1C[C@H]2[C@@H](c3ccccc31)[C@H](CO)N2CC1CCCC1,40.8% (inactive)

row,SMILES,"activity change, negative = inhibition"
1,CO[C@H]1CN(C)C(=O)c2cc(NC(=O)Nc3cc(Cl)cc(Cl)c3)ccc2OC[C@@H](C)NC[C@@H]1C,9.01% (inactive)
2,N#C[C@H]1[C@@H](c2ccccc2C2=CCCCC2)[C@@H](CO)N1S(=O)(=O)c1ccccc1,19.1% (inactive)
3,COCC(=O)Nc1ccc2c(c1)C(=O)N(C)[C@H]1CC[C@@H](CC(=O)NCc3ccccc3Cl)O[C@@H]1CO2,40.5% (inactive)
4,COCC(=O)Nc1ccc2c(c1)C(=O)N(C)[C@@H]1CC[C@H](CC(=O)NCc3ccccc3Cl)O[C@@H]1CO2,47.3% (inactive)
5,CO[C@@H]1CN(C)C(=O)c2ccc(NC(=O)c3ccc(-c4ccccc4)cc3)cc2OC[C@H](C)NC[C@@H]1C,5.74% (inactive)
6,C[C@H](CO)N1C[C@H](C)[C@H](CN(C)C(=O)Nc2cccc3ccccc23)Oc2c(NC(=O)Nc3ccc(C(F)(F)F)cc3)cccc2C1=O,14.8% (inactive)
7,N#C[C@@H]1[C@@H](c2ccccc2C2=CCCCC2)[C@H](CO)N1S(=O)(=O)c1ccccc1,23.1% (inactive)
8,N#C[C@H]1[C@H](c2ccccc2C2=CCCCC2)[C@H](CO)N1S(=O)(=O)c1ccccc1,23.3% (inactive)
9,COc1cccc(S(=O)(=O)N2CC[C@@H]3[C@H]2c2cc(-c4ccc(C#N)cc4)ccc2N[C@@H]3CO)c1,-9.22% (inactive)
10,C[C@H](O)C#Cc1ccc2c(c1)O[C@H](CN(C)C)[C@H](C)CN([C@@H](C)CO)S2(=O)=O,28% (inactive)
11,C[C@H]1CN([C@@H](C)CO)C(=O)c2cccc(NC(=O)Nc3ccc(C(F)(F)F)cc3)c2O[C@H]1CN(C)C(=O)Nc1cccc2ccccc12,-1.4% (inactive)
12,CC(C)(C)[S@@](=O)N1Cc2cc(C(=O)NCc3ccccc3F)nc(-c3cccc(-c4ccncc4)c3)c2[C@H]1CCO,-7.62% (inactive)
13,COc1ncccc1C(=O)NC1CCCc2c1cnn2-c1ccc(C)c(C)c1 (stereo not given),-16.2% (inactive)
14,CCCCOc1ccc(C(C)NC(=O)C2CCCN(S(=O)(=O)CCC)C2)cc1 (stereo not given),4.21% (inactive)
15,CO[C@@H]1CN(C)C(=O)c2cc(NC(=O)Nc3cc(Cl)cc(Cl)c3)ccc2OC[C@H](C)NC[C@@H]1C,4.27% (inactive)
16,OC(CNC1CCCc2ccccc21)COc1c(Cl)cccc1Cl (stereo not given),-2.1% (inactive)
17,CO[C@H]1CN(C)C(=O)c2ccc(NC(=O)c3ccc(-c4ccccc4)cc3)cc2OC[C@@H](C)NC[C@H]1C,12.2% (inactive)
